# Experimental data from the supplement of paper PMC7411054.
# Structures can show the parent of a compound that is named as a salt.
# Legend:
# Details in all cases: treatment time: 24 h
# [1] = tested on: HepG2-CANX-COX4; test: lowest phenotypically active concentration; higher = less potent
# Method in brief: (§1)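 Each of fifteen gene-edited A549, HepG2 and WPMY1 reporter lines, marked with BFP for segmentation and GFP and RFP/FusionRed, was treated in four wells at 0.3, 1, 3 or 9 µM for 24 h prior to live imaging. Normalisation of per-well live-cell features used solvent control wells. Deviation needed ≥3 of 4 wells beyond the 95th percentile of control Euclidean distances, and reproducibility needed a median replicate Pearson correlation above the 95th percentile of non-replicates. Both were required for phenotypic activity.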
# [2] = tested on: A549-ACTB-RAB5A; test: phenotypically active (imaging signature differs from DMSO and reproducible) at any of 0.3-9 uM (binary (1 = active, 0 = inactive)); higher = active
# Method in brief: as §1
# [3] = tested on: A549-CANX-COX4; test: as above
# Method in brief: as §1
# [4] = tested on: A549-GM130-SQSTM1; test: as above
# Method in brief: as §1
# [5] = tested on: A549-TP53BP1-CLTA; test: as above
# Method in brief: as §1
# [6] = tested on: A549-TUBA1B-RELA; test: as above
# Method in brief: as §1
# [7] = tested on: HepG2-ACTB-RAB5A; test: as above
# Method in brief: as §1
# [8] = tested on: HepG2-CANX-COX4; test: as above
# Method in brief: as §1
# [9] = tested on: HepG2-GM130-SQSTM1; test: as above
# Method in brief: as §1
# [10] = tested on: HepG2-TP53BP1-CLTA; test: as above
# Method in brief: as §1
# [11] = tested on: HepG2-TUBA1B-RELA; test: as above
# Method in brief: as §1
# [12] = tested on: WPMY1-ACTB-RAB5A; test: as above
# Method in brief: as §1
# [13] = tested on: WPMY1-CANX-COX4; test: as above
# Method in brief: as §1
# [14] = tested on: WPMY1-GM130-SQSTM1; test: as above
# Method in brief: as §1
# [15] = tested on: WPMY1-TP53BP1-CLTA; test: as above
# Method in brief: as §1
# [16] = tested on: WPMY1-TUBA1B-RELA; test: as above
# Method in brief: as §1
# [17] = tested on: A549-CANX-COX4; test: lowest phenotypically active concentration; higher = less potent
# Method in brief: as §1
# [18] = tested on: A549-TP53BP1-CLTA; test: as above
# Method in brief: as §1
# [19] = tested on: HepG2-ACTB-RAB5A; test: as above
# Method in brief: as §1
# [20] = tested on: HepG2-GM130-SQSTM1; test: as above
# Method in brief: as §1
# [21] = tested on: HepG2-TP53BP1-CLTA; test: as above
# Method in brief: as §1
# [22] = tested on: HepG2-TUBA1B-RELA; test: as above
# Method in brief: as §1
# [23] = tested on: WPMY1-ACTB-RAB5A; test: as above
# Method in brief: as §1
# [24] = tested on: WPMY1-CANX-COX4; test: as above
# Method in brief: as §1
# [25] = tested on: WPMY1-GM130-SQSTM1; test: as above
# Method in brief: as §1
# [26] = tested on: WPMY1-TP53BP1-CLTA; test: as above
# Method in brief: as §1
# [27] = tested on: WPMY1-TUBA1B-RELA; test: as above
# Method in brief: as §1
# [28] = tested on: A549-TUBA1B-RELA; test: as above
# Method in brief: as §1
# [29] = tested on: A549-GM130-SQSTM1; test: as above
# Method in brief: as §1
SMILES,lowest phenotypically active concentration [1] [µM],phenotypically active [2],phenotypically active [3],phenotypically active [4],phenotypically active [5],phenotypically active [6],phenotypically active [7],phenotypically active [8],phenotypically active [9],phenotypically active [10],phenotypically active [11],phenotypically active [12],phenotypically active [13],phenotypically active [14],phenotypically active [15],phenotypically active [16],lowest phenotypically active concentration [17] [µM],lowest phenotypically active concentration [18] [µM],lowest phenotypically active concentration [19] [µM],lowest phenotypically active concentration [20] [µM],lowest phenotypically active concentration [21] [µM],lowest phenotypically active concentration [22] [µM],lowest phenotypically active concentration [23] [µM],lowest phenotypically active concentration [24] [µM],lowest phenotypically active concentration [25] [µM],lowest phenotypically active concentration [26] [µM],lowest phenotypically active concentration [27] [µM],lowest phenotypically active concentration [28] [µM],lowest phenotypically active concentration [29] [µM]
CCN(CC)CCN1C(=O)CN=C(c2ccccc2F)c2cc(Cl)ccc21 [flurazepam],1,0 (inactive),0 (inactive),0 (inactive),0 (inactive),0 (inactive),0 (inactive),1 (active),0 (inactive),0 (inactive),0 (inactive),0 (inactive),0 (inactive),0 (inactive),0 (inactive),0 (inactive),–,–,–,–,–,–,–,–,–,–,–,–,–
C[C@]12CC[C@H](O)C[C@H]1CC[C@@H]1[C@@H]2CC[C@]2(C)[C@@H](C3=CC(=O)OC3)CC[C@]12O [Digitoxigenin],≤ 0.3,–,1 (active),–,1 (active),–,1 (active),1 (active),1 (active),1 (active),1 (active),1 (active),1 (active),1 (active),1 (active),1 (active),≤ 0.3,≤ 0.3,≤ 0.3,≤ 0.3,1,≤ 0.3,≤ 0.3,≤ 0.3,1,≤ 0.3,≤ 0.3,–,–
C[C@H]1CC[C@@H]2N(C1)C[C@H]1[C@@H]3C[C@H]4[C@@H](CC(=O)[C@H]5C[C@@H](O)CC[C@@]54C)[C@@H]3CC[C@H]1[C@]2(C)O [Imperialine],–,0 (inactive),0 (inactive),0 (inactive),0 (inactive),0 (inactive),0 (inactive),0 (inactive),0 (inactive),0 (inactive),0 (inactive),1 (active),1 (active),0 (inactive),0 (inactive),0 (inactive),–,–,–,–,–,–,≤ 0.3,≤ 0.3,–,–,–,–,–
O=C1NC(=S)N(c2cccc(Br)c2)C(=O)/C1=C/c1ccco1,9,0 (inactive),0 (inactive),0 (inactive),0 (inactive),1 (active),0 (inactive),1 (active),1 (active),0 (inactive),1 (active),1 (active),1 (active),1 (active),1 (active),1 (active),–,–,–,9,–,9,3,9,3,9,9,9,–
CC(C)C[C@H]1C(=O)N2CCC[C@H]2[C@]2(O)O[C@](NC(=O)[C@@H]3C=C4c5cccc6[nH]c(Br)c(c56)C[C@H]4N(C)C3)(C(C)C)C(=O)N12 [bromocriptine],9,–,0 (inactive),–,1 (active),–,1 (active),1 (active),1 (active),1 (active),1 (active),0 (inactive),0 (inactive),1 (active),1 (active),0 (inactive),–,9,9,9,9,9,–,–,9,9,–,–,–
C[C@@H](CO)NC(=O)[C@@H]1C=C2c3cccc4[nH]cc(c34)C[C@H]2N(C)C1 [Ergobasine],–,0 (inactive),0 (inactive),1 (active),1 (active),0 (inactive),0 (inactive),0 (inactive),1 (active),0 (inactive),0 (inactive),0 (inactive),1 (active),1 (active),1 (active),0 (inactive),–,9,–,9,–,–,–,9,9,9,–,–,9
C[C@H]1CCCC=C[C@@H]2C[C@H](O)C[C@H]2[C@H](O)C=CC(=O)O1 [brefeldin-a],≤ 0.3,–,1 (active),–,1 (active),–,1 (active),1 (active),1 (active),1 (active),1 (active),1 (active),1 (active),1 (active),1 (active),1 (active),≤ 0.3,≤ 0.3,≤ 0.3,≤ 0.3,≤ 0.3,≤ 0.3,≤ 0.3,≤ 0.3,≤ 0.3,≤ 0.3,≤ 0.3,–,–
C[N+]12CCC(CC1)C(OC(=O)C(O)(c1ccccc1)c1ccccc1)C2 (stereo not drawn) [clidinium],–,–,0 (inactive),–,0 (inactive),–,0 (inactive),0 (inactive),0 (inactive),0 (inactive),0 (inactive),0 (inactive),0 (inactive),0 (inactive),0 (inactive),0 (inactive),–,–,–,–,–,–,–,–,–,–,–,–,–
c1ccc([C@@H]2C[C@H]2NC2CCNCC2)cc1 [GSK LSD 1 dihydrochloride],–,0 (inactive),0 (inactive),0 (inactive),0 (inactive),0 (inactive),0 (inactive),0 (inactive),0 (inactive),0 (inactive),0 (inactive),0 (inactive),0 (inactive),1 (active),0 (inactive),0 (inactive),–,–,–,–,–,–,–,–,9,–,–,–,–
C[C@@H]1C[C@@H]([C@H](O)CC2CC(=O)NC(=O)C2)C(=O)[C@@H](C)C1 [Cycloheximide],≤ 0.3,–,1 (active),–,1 (active),–,1 (active),1 (active),1 (active),1 (active),1 (active),1 (active),1 (active),1 (active),1 (active),1 (active),≤ 0.3,≤ 0.3,≤ 0.3,≤ 0.3,3,≤ 0.3,1,≤ 0.3,≤ 0.3,≤ 0.3,≤ 0.3,–,–
CC[C@H]1CN2CCC1C[C@H]2[C@H](O)c1ccnc2ccc(OC)cc12 (stereo partly drawn) [Hydroquinine hydrobromide hydrate],–,–,0 (inactive),–,0 (inactive),–,0 (inactive),0 (inactive),0 (inactive),0 (inactive),0 (inactive),0 (inactive),0 (inactive),0 (inactive),1 (active),0 (inactive),–,–,–,–,–,–,–,–,–,9,–,–,–
O=C1C=C2C=C[C@@H]3C[C@@]2(O1)[C@H]1CCCCN31 [Securinine],–,0 (inactive),0 (inactive),0 (inactive),0 (inactive),0 (inactive),0 (inactive),0 (inactive),1 (active),0 (inactive),0 (inactive),0 (inactive),0 (inactive),0 (inactive),0 (inactive),1 (active),–,–,–,9,–,–,–,–,–,–,9,–,–
